Screening data from PubChem.
The list is not random: actives were taken first. Their share in the collection is about 5.9%.
KB-V1 MDR tox = KB-V1 MDR subline cytotoxicity. KB-V1 MDR cells viability, CellTiter-Glo, 72 h. Potency, µM (series often up to 46.1 µM), most hits filed as cytotoxic. hit rate 3.4% among 400,000; note: % is set by controls: 0 for no effect and ±100 for the full control effect; nearly all actives have a fitted effect of over 60% in size
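KB-V1 cells (P-gp-expressing MDR subline of KB-3-1) in phenol-red-free DMEM with 10% FBS were exposed to library compounds over a concentration series for 72 h at 37 degrees C. Viability read by CellTiter-Glo luminescence; concentration-effect curves fitted after normalization.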
HepG2 viability = kills HepG2 cells in TGF-b inhibitor counter-screen | HepG2 CAGA-GFP viability, ATP luminescence, 18 h | Potency, µM (top dose mostly 46.1 µM), for the others: at the highest dose activity change, negative = cytotoxicity, usual class: cytotoxic | hit rate 0.76% among 410,000
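HepG2 CAGA-GFP cells (1000/well, DMEM with 1% FBS) received compound, then TGF-beta at 500 pg/mL final, and were incubated 18 hours at 37 degrees C. Viability was read by CellTiter-Glo luminescence. Media-only wells were set as complete cell-killing and DMSO as no toxicity.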
TGFb SMAD3 inh = inhibitors of TGF-b signaling; HepG2 CAGA-GFP TGF-b/SMAD3 reporter, GFP fluorescence, 18 h; TGF-beta stimulated, 500 pg/mL final; Potency, µM (doses to about 46.1 µM), for inactives: at the highest dose activity, negative = inhibition, hits mostly inhibitors; hit rate 1.2% among 410,000; note: % is set by controls: 0 for no effect and ±100 for the full control effect; nearly all actives have a fitted effect of over 65% in size
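Using HEPG2 CAGA-GFP reporter cells at 1000 cells/well, we pinned test compounds, stimulated with recombinant TGF-beta (500 pg/mL final) and measured total well GFP after 18 h.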
KB-3-1 cytotox = KB-3-1 parental cell cytotoxicity. KB-3-1 viability, CellTiter-Glo ATP luminescence, 72 h. Potency, µM (doses to about 46.1 µM), hits mostly cytotoxic. hit rate 1.4% among 400,000. AID 1347075; note: % is set by controls: 0 for no effect and ±100 for the full control effect; nearly all actives have a fitted effect of over 60% in size
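Luminescent ATP read-out (CellTiter-Glo) measures survival of drug-naive KB-3-1 cells after 72 h compound exposure at 37 °C. Titration series was screened from lowest to highest concentration, with DMSO vehicle plates as background controls.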
S2 tox = viability counter-screen for ATXN expression inhibitors; S2 cells (HEK-293 line with an ATXN2-luciferase reporter) viability, CellTiter-Fluor protease fluorescence, 24 h; Potency, µM (doses to about 56.7 µM), most hits filed as cytotoxic; hit rate 0.49% among 400,000; note: nearly all actives have a fitted effect of over 40% in size
ATXN2 expr inh = ATXN2 expression inhibition; HEK-293 ATXN2-luciferase reporter, luminescence, 24 h; Potency, µM (series often up to 57 µM), for the others: top-dose activity change, negative = inhibition, actives largely listed as inhibitors; hit rate 0.72% among 360,000; AID 1745845; note: % is set by controls: 0 for no effect and ±100 for the full control effect; nearly all actives have a fitted effect of over 55% in size
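ATXN2-luciferase reporter cells (luciferase flanked by upstream and downstream ATXN2 gene portions) were treated 24 h at 37 °C with compounds at up to 57 uM. SteadyGlo luminescence gave expression; GF-AFC fluorescence gave viability.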
Numbers without * were called inactive; i = inactive; ? = inconclusive; . = not tested or not shown; ! = not confirmed by another sample; [ ] = dose if it differs, or a comment. Calls come from the whole dose curve; as a rule, active = well fitted curve in the direction sought with a large enough effect; inconclusive = small, poorly fitted or top-dose-only effect, or another doubt; inactive = no such curve, though single readings can be large; an effect the other way counts as inactive or inconclusive. Potency is the fitted concentration of half-maximal effect.

SMILES	KB-V1 MDR tox	HepG2 viability	TGFb SMAD3 inh	KB-3-1 cytotox	S2 tox	ATXN2 expr inh
Cc1cc(/C=C/c2cccc3sc(C)[n+](CCCCI)c23)ccc1N(CCCl)CCCl	i	-8%	?	i	.	.
CCCOc1ccc(C(=O)CCC(=O)NNC(=O)c2ccncc2)cc1	5.8µM*	6%	?	?	?	2%
CCOC(=O)c1c(NC(=O)c2c(N)n(CCCOC)c3nc4ccccc4nc23)sc2c1CCCC2	i	-2%	?	i	i	0%
Nc1cc(Cl)c2nonc2c1[N+](=O)[O-]	?	11µM*	?	16µM*	?	?
COc1cc2nc(N3CCCN(C)CC3)nc(N(C)C3CCN(C)CC3)c2cc1OC	i	-57%	?	i	.	.
CC(=O)OC1C(O)C(C)OC(OC2C(OC(=O)C3CCC4C(C3)OC3(CC(OC(=O)/C=C/c5ccccc5)C(C)CO3)C43CO3)OC(C)C(O)C2OC(C)=O)C1O (stereo unspecified)	?	4%	?	0.18µM*	?	0.21µM*
Cc1c(C=O)c2ccccc2n1Cc1ccccc1F	?	-40%	1.1µM*	?	i	-18%
CCOC(=O)[C@]12Cc3cc(OC)ccc3[C@H]1N(Cc1ccccc1)C(=O)c1cc(F)c(F)cc12	?	-8%	?	?	i	-15%
O=P(Nc1ccccc1)(Nc1ccccc1)Oc1ccc(Cl)cc1	?	-16%	-5%	i	?	-3%
O=C1/C(=C/c2ccc(N(CCCl)CCCl)cc2)Cc2ccccc21	i	-23%	14%	i	.	.
C=C(C=O)CC1CC(O)[C@]2(C)OC3CC4OC5C[C@]6(C)O[C@]7(C)CCC8OC9C[C@]%10(C)OC%11C(C)=CC(=O)OC%11CC%10OC9C[C@@H](C)C8OC7CC6O[C@]5(C)CC5OC5C4OC3CC2O1 (stereo partly specified)	i	-32%	?	12µM*	.	?
COc1ccccc1N1CCN(Cc2ccccc2Cl)CC1	21µM*	-1%	-8%	i	i	-8%
CCN(CC)C(=O)[C@@H]1C=C2c3cccc4[nH]cc(c34)C[C@H]2N(C)C1	.	.	.	.	?	-17%[222 µM]
CC(C)[C@]12O[C@@H]1[C@@H]1O[C@]13[C@]1(O[C@H]1C[C@@H]1C4=C(CC[C@@]13C)C(=O)OC4)[C@H]2O	.	.	.	.	.	0.12µM*
Cn1c(=O)oc2cc(S(=O)(=O)N3CCC(C(=O)N4CCN(c5ccc(F)cc5)CC4)CC3)ccc21	i	-3%	-3%	?	i	.
CCN(C(=O)Cn1c(=O)oc2cc(S(=O)(=O)N3CCCC3)ccc21)c1cccc(C)c1	.	-26%	.	.	.	.
CCc1nc2ccccc2c(=O)n1-c1ccc2ccccc2c1	i	6%	14%	?	i	6%
CCCCn1c(O)c(C(C)=NCc2ccc3c(c2)OCO3)c(=O)[nH]c1=O	?	3%	-3%	i	i	-22%
CCC(=NCc1cc(OC)cc(OC)c1)c1c(O)n(C)c(=O)n(C)c1=O	7.3µM*	-7%	-19%	?	i	-24%
COc1cc([C@@H]2c3cc4c(cc3[C@H](O)[C@H]3COC(=O)[C@@H]23)OCO4)cc(OC)c1OC	?	15%	-9%	1.8µM*	.	?
O=C(NCCSc1c(-c2ccc(F)cc2)[nH]c2ccccc12)c1ccc(S(=O)(=O)N2CCOCC2)cc1	.	-31%	?	.	.	.
CC(C)n1cc(C(=O)N(CC(=O)NC2CCCC2)Cc2ccccc2)cn1	13µM*	-14%	18%	i	i	0%
Oc1cc(Cl)ccc1Oc1ccc(Cl)cc1Cl	i	-65%	18µM*	i	40µM*!	40µM*!
O=S(=O)(F)Cc1ccccc1	.	.	.	.	.	30%
CC1c2ccccc2-n2nncc2CN1CC1CCCCC1 (stereo unspecified)	i	-32%	-24%	i	i	-18%
SMILES	KB-V1 MDR tox	HepG2 viability	TGFb SMAD3 inh	KB-3-1 cytotox	S2 tox	ATXN2 expr inh
Cc1cc(N(CCCl)CCCl)ccc1C=NNC(=O)c1cccnc1	i	-32%	-8%	i	i	1.8µM*
C[C@@H]1CN([C@@H](C)CO)C(=O)c2c(c3ccccc3n2C)-c2ccccc2CO[C@H]1CN(C)C(=O)[C@H](C)c1ccccc1	?	-35%	?	?	?	?
COc1ccc(CC2NCCc3cc(OC)c(OC)cc32)cc1OC (stereo unspecified)	.	.	.	.	.	-10%
NC(N)=N/N=C/c1cn(-c2ccccc2)nc1-c1cccs1	?	11µM*	?	i	.	.
O=C(Nc1cccc(C(F)(F)F)c1)C1CCCN1S(=O)(=O)c1cccc2nsnc12 (stereo unspecified)	7.3µM*	-13%	?	?	.	?
CCN(CC)C(=O)Cn1cc(S(=O)(=O)CC(=O)NCc2ccc(C)cc2)c2ccccc21	i	0%	8%	i	?	-1%
C[C@H]1CNC(=O)c2c(C(=O)N3CCN(C(=O)OC(C)(C)C)CC3)ncn21	i	-8%	1%	i	?	?
Cc1ccsc1-c1nc(CSCC(=O)N2CCC3(CC2)OCCO3)c(C)o1	?	-27%	0%	i	i	1%
CCc1ccccc1NC(=O)CSc1nnc([C@@H](N)Cc2c[nH]c3ccccc23)o1	i	0%	2%	i	i	0%
COC(=O)[C@@H]1N=C(c2ccc(OC)cc2)O[C@]12C(=O)N(Cc1ccc(OC)cc1)c1ccccc12	23µM*	.	.	?	i	1%
C=CCN1CC[C@]23CCCC[C@H]2[C@H]1Cc1ccc(O)cc13	.	.	.	.	i	-2%
C[C@@H]1O[C@@H](O[C@@H]2C=C3CCC4C(CC[C@]5(C)[C@@H](c6ccc(=O)oc6)CC[C@]45O)[C@@]3(C)CC2)[C@H](O)[C@H](O)[C@H]1O (stereo partly specified)	?	-68%	-98%	0.01µM*	?	-82%
COc1ccc(-n2cnc3cc(C(=O)N4CCC5(CC4)OCCO5)ccc32)cc1	?	-7%	-17%	15µM*	i	.
COc1cccc(N2CCN(Cc3ccc(Cl)cc3)CC2)c1	16µM*	-24%	-9%	i	i	-9%
